Bioassay records (PubChem)
ADAM10 inh – human ADAM10 inhibitors, primary screen, biochemical, QFRET, HTS | recombinant ADAM10, EDANS/DABCYL FRET peptide cleavage, 3 h | inhibition, % at 7 µM | actives 0.62% (n = 370,000);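 active means inhibition above a per-campaign cutoff equal to the mean of compounds falling between control-based bounds plus 3 SD, cut at about 20% in these data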
HGIII-sPLA2 inh – human group III sPLA2 inhibitors, primary screen, biochemical, QFRET, BODIPY PC-A2 liposome substrate; Group 3 secretory phospholipase A2 (Homo sapiens), Q9NZ20; QFRET BODIPY PC-A2 liposome hydrolysis, fluorescence; inhibition, % at 12.2 µM; actives 0.56% (n = 370,000);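 active means inhibition above mean plus 3 SD of compounds lying within the high and low control bounds, cut at about 19% in these data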
KLK7 zymogen act – proKLK7 zymogen activators, primary screen, biochemical, fluorescence intensity; actives 0.9% (n = 370,000); purified proKLK7, EDANS-DABCYL substrate fluorescence; 100% is mature enzyme control, 0% vehicle; AID 652039, 2013; activation, % at 7 µM;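 active means activation above the mean of all tested compounds plus 3 SD, computed per campaign excluding outliers beyond control limits, cut at about 13% in these data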
PLCg1 inh – PLC-gamma1 enzyme inhibitors, primary screen, biochemical, fluorescence, purified enzyme; 1-phosphatidylinositol 4,5-bisphosphate phosphodiesterase gamma-1 (Homo sapiens), P19174; fluorogenic substrate; inhibition, % at 12.2 µM; actives 0.84% (n = 370,000); AID 720700, 2013; in the data active means inhibition above about 9.5%
Target sequence (P19174 whole entry, looked up): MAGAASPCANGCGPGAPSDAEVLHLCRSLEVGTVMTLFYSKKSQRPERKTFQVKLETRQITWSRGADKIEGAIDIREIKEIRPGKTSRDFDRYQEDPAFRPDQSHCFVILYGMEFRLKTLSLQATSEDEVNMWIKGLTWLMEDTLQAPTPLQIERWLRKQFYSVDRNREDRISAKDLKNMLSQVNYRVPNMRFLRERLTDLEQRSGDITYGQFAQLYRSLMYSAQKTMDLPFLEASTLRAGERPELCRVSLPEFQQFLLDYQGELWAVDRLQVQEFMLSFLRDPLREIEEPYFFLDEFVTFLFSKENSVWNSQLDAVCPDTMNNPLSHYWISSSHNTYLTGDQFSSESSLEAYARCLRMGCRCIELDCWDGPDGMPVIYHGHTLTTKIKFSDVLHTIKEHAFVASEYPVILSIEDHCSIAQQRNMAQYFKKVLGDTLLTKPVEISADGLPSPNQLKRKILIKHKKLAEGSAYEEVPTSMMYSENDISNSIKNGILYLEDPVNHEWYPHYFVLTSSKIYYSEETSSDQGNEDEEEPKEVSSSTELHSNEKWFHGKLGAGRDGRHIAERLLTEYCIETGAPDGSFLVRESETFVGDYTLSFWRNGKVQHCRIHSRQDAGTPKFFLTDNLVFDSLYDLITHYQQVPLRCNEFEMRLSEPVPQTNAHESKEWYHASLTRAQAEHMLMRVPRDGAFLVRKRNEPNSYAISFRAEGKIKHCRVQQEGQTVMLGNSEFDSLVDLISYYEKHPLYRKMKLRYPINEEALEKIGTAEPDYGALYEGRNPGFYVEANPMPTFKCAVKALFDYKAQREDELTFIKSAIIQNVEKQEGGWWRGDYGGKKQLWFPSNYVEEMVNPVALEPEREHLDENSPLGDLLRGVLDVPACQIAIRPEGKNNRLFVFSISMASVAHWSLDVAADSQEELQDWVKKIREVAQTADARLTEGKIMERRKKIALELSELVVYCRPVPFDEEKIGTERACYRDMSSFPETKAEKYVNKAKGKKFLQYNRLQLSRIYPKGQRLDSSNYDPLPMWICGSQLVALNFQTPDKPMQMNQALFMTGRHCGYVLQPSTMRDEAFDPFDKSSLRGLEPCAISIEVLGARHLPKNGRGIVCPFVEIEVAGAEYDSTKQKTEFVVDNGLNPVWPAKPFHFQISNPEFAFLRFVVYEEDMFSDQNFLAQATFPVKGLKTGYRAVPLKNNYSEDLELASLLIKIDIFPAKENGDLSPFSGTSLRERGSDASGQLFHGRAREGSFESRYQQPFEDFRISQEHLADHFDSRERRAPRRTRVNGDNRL
ADAM17 inh – ADAM17 inhibitors, primary screen, biochemical, QFRET | inhibition, % at 6.95 µM | actives 0.83% (n = 370,000) | Disintegrin and metalloproteinase domain-containing protein 17 (Homo sapiens), P78536 | AID 720648, 2013 | recombinant ADAM17, EDANS/DABCYL FRET peptide cleavage;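 active means inhibition above the mean of compounds lying between control limits plus 3 SD, set per campaign, cut at about 8.5% in these data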
PLC-beta3 inh – human PLC-beta3 inhibitors, primary screen, biochemical, fluorescence | 1-phosphatidylinositol 4,5-bisphosphate phosphodiesterase beta-3 (Homo sapiens), Q01970 | Purified PLC-beta3, fluorogenic substrate | inhibition, % at 12.2 µM | actives 0.18% (n = 370,000) | AID 720704, 2013; in the data active means inhibition above about 11%
proKLK7 act conf – proKLK7 zymogen activators, confirmation, biochemical, fluorescence intensity, triplicate; shares compounds with KLK7 zymogen act; purified proKLK7, EDANS-DABCYL substrate fluorescence; scaled: vehicle 0, mature enzyme 100; activation, % at 7 µM; actives 68% (n = 3,200); AID 686949, 2013;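 active means activation, as change over the incubation, above the mean of all tested compounds plus 3 SD, cut at about 13% in these data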
EDANS-DABCYL int – EDANS-DABCYL substrate optical interference, artefact control for kallikrein-7 zymogen activator project, biochemical, fluorescence intensity, high throughput | AID 686952, 2013 | actives 80% (n = 3,200) | no enzyme, 4 h; solvent 0%, active enzyme control 100% | activation, % at 7 µM | shares compounds with KLK7 zymogen act;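 active means activation above the all-compound mean plus 3 SD, ignoring values outside control-based bounds, cut at about 4.8% in these data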;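 further: value is the 4 h activation minus the activation read at time zero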
K7 EDANS ctr – EDANS fluorescence interference in dose response, no enzyme | AID 720493 | shares compounds with KLK7 zymogen act | EC50, µM | EDANS-DABCYL peptide fluorescence interference | actives 20% (n = 250);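 active means compounds that raise the fluorescence signal in this interference counterscreen, with EC50 at or below 10 µM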;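 further: intact quenched peptide substrate alone read at 355 nm excitation and 520 nm emission; signal is fluorescence gain from T0 to T4 after four hours at room temperature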
Numbers stand for hits. Hits are enriched below; roughly 3.4% of the tested compounds scored in any of these assays.

What do the screens show for `COc1cccc(NC(=O)COC(=O)C2C3CC4OC(=O)C2C4C3)c1` (stereo not drawn)?
ADAM10 inh: inactive; HGIII-sPLA2 inh: inactive; KLK7 zymogen act: inactive; PLCg1 inh: inactive; ADAM17 inh: inactive; PLC-beta3 inh: inactive

Results for Cc1ccc2nc3nc(NCC4CCCO4)c(C(=O)NC4CCCC4)cc3c(=O)n2c1 (stereo not drawn) ?
ADAM10 inh: inactive; HGIII-sPLA2 inh: inactive; KLK7 zymogen act: 24.5; PLCg1 inh: inactive; ADAM17 inh: inactive; PLC-beta3 inh: inactive; proKLK7 act conf: inactive; EDANS-DABCYL int: inactive

How did CCNc1nc2nc3ccc(C)cn3c(=O)c2cc1C(=O)NCC1CCCO1 (stereo not drawn) do in these assays?
ADAM10 inh: inactive; HGIII-sPLA2 inh: inactive; KLK7 zymogen act: 74.6; PLCg1 inh: inactive; ADAM17 inh: inactive; PLC-beta3 inh: inactive; proKLK7 act conf: 69.2; EDANS-DABCYL int: 68.8

Results for O=C(/C=C/c1ccc2c(c1)OCO2)Nc1nncs1 ?
ADAM10 inh: inactive; HGIII-sPLA2 inh: inactive; KLK7 zymogen act: 13; PLCg1 inh: inactive; ADAM17 inh: inactive; PLC-beta3 inh: inactive; proKLK7 act conf: inactive; EDANS-DABCYL int: inactive

How did Cc1ccc(-c2cn3cccnc3n2)cc1 do in these assays?
ADAM10 inh: inactive; HGIII-sPLA2 inh: inactive; KLK7 zymogen act: 85; PLCg1 inh: inactive; ADAM17 inh: inactive; PLC-beta3 inh: inactive; proKLK7 act conf: 64; EDANS-DABCYL int: 69

What do the screens show for `O=C(CCNC(=O)c1ccco1)Nc1nc(-c2ccccc2)cs1`?
ADAM10 inh: inactive; HGIII-sPLA2 inh: inactive; KLK7 zymogen act: inactive; PLCg1 inh: inactive; ADAM17 inh: inactive; PLC-beta3 inh: inactive

What do the screens show for `Nc1nc2sc3c(c2cc1C(=O)N1CCOCC1)CCCC3`?
ADAM10 inh: inactive; HGIII-sPLA2 inh: inactive; KLK7 zymogen act: 14; PLCg1 inh: inactive; ADAM17 inh: inactive; PLC-beta3 inh: inactive; proKLK7 act conf: inactive; EDANS-DABCYL int: 14

What do the screens show for `O=[N+]([O-])c1cc(Cl)c2cccnc2c1O`?
ADAM10 inh: inactive; HGIII-sPLA2 inh: inactive; KLK7 zymogen act: inactive; PLCg1 inh: inactive; ADAM17 inh: inactive; PLC-beta3 inh: inactive

What do the screens show for `O=C(c1cccn2c(=O)c3cc(Cl)ccc3nc12)N1CCOCC1`?
ADAM10 inh: inactive; HGIII-sPLA2 inh: inactive; KLK7 zymogen act: 52; PLCg1 inh: inactive; ADAM17 inh: inactive; PLC-beta3 inh: inactive; proKLK7 act conf: 65; EDANS-DABCYL int: 73

What do the screens show for `O=c1c2cc(N3CCOCC3)ccc2[nH]c(=S)n1CCN1CCCC1`?
ADAM10 inh: inactive; HGIII-sPLA2 inh: inactive; KLK7 zymogen act: 80.0; PLCg1 inh: inactive; ADAM17 inh: inactive; PLC-beta3 inh: inactive; proKLK7 act conf: 45.6; EDANS-DABCYL int: 53.6

Results for COc1ccc(/C=C2\SC(=O)N(CC(=O)NCCCn3ccnc3)C2=O)cc1 ?
ADAM10 inh: inactive; HGIII-sPLA2 inh: inactive; KLK7 zymogen act: inactive; PLCg1 inh: inactive; ADAM17 inh: inactive; PLC-beta3 inh: inactive

How did Cc1ccc(-n2c(SCC(=O)Nc3ccc(S(=O)(=O)Nc4cc(C)nc(C)n4)cc3)nnc2-c2cccs2)cc1 do in these assays?
ADAM10 inh: inactive; HGIII-sPLA2 inh: inactive; KLK7 zymogen act: inactive; PLCg1 inh: inactive; ADAM17 inh: inactive; PLC-beta3 inh: inactive

How did COc1ccc2[nH]c(=O)c(C(=O)O)cc2c1 do in these assays?
ADAM10 inh: inactive; HGIII-sPLA2 inh: inactive; KLK7 zymogen act: 19; PLCg1 inh: inactive; ADAM17 inh: inactive; PLC-beta3 inh: inactive; proKLK7 act conf: inactive; EDANS-DABCYL int: 21

Results for O=C1c2ccccc2NC(c2cccc(F)c2)N1Cc1ccco1 (stereo not drawn) ?
ADAM10 inh: inactive; HGIII-sPLA2 inh: inactive; KLK7 zymogen act: 22.2; PLCg1 inh: inactive; ADAM17 inh: inactive; PLC-beta3 inh: inactive; proKLK7 act conf: inactive; EDANS-DABCYL int: inactive

How did N#Cc1c(N)n(-c2cccc(C(=O)O)c2)c2nc3ccccc3nc12 do in these assays?
ADAM10 inh: inactive; HGIII-sPLA2 inh: inactive; KLK7 zymogen act: 61.8; PLCg1 inh: inactive; ADAM17 inh: inactive; PLC-beta3 inh: inactive; proKLK7 act conf: 68.1; EDANS-DABCYL int: 65.1

Results for C#CCn1c(=NC(=O)c2ccc(S(=O)(=O)N3CCCc4ccccc43)cc2)sc2cc(S(N)(=O)=O)ccc21 ?
ADAM10 inh: inactive; HGIII-sPLA2 inh: inactive; KLK7 zymogen act: 51; PLCg1 inh: inactive; ADAM17 inh: inactive; PLC-beta3 inh: inactive; proKLK7 act conf: inactive; EDANS-DABCYL int: 24

Results for O=C(c1cccn2c(=O)c3ccccc3nc12)N1CCN(Cc2ccc3c(c2)OCO3)CC1 ?
ADAM10 inh: inactive; HGIII-sPLA2 inh: inactive; KLK7 zymogen act: 15; PLCg1 inh: inactive; ADAM17 inh: inactive; PLC-beta3 inh: inactive; proKLK7 act conf: 22; EDANS-DABCYL int: 28

What do the screens show for `CNC(=S)NNC(=O)c1sccc1OCc1ccc(Cl)cc1Cl`?
ADAM10 inh: inactive; HGIII-sPLA2 inh: inactive; KLK7 zymogen act: inactive; PLCg1 inh: inactive; ADAM17 inh: inactive; PLC-beta3 inh: inactive

What do the screens show for `C=CCN(CC=C)c1nc2ccccc2nc1C(C#N)C(=O)OCCOC` (stereo not drawn)?
ADAM10 inh: inactive; HGIII-sPLA2 inh: inactive; KLK7 zymogen act: 43.1; PLCg1 inh: inactive; ADAM17 inh: inactive; PLC-beta3 inh: inactive; proKLK7 act conf: 19.6; EDANS-DABCYL int: 18.2
